Screening results as filed in PubChem BioAssay.
Only some compounds are listed: those with a hit (about 11% of all), similar ones and a draw of the others.
HEK cytotox: cytotoxic compounds in HEK 293 cells | 94,000 tested, 6.6% active | HEK 293 viability, ATP luminescence (CellTiter-Glo), 48-72 h | Potency, µM (series often up to 115 µM), inactives show at the highest dose activity change, negative = cytotoxicity, most hits filed as inhibitors; further: on the % scale 0 is the no-effect control and ±100 the full control effect; nearly all actives have a fitted effect of over 60% in size
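Cells seeded first (HEK 293, 250 cells/well), then compound added by pintool. Incubation ran 48 or 72 hr at 37 degree Celsius. CellTiter-Glo was added and luminescence imaged after 10 min at room temperature.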
NIH3T3 tox: cytotoxic compounds in NIH 3T3 cells; NIH 3T3 viability, CellTiter-Glo ATP luminescence, 48-72 h; Potency, µM (top dose mostly 96.7 µM), for the others: at the top dose activity change, negative = cytotoxicity, hits mostly inhibitors; 94,000 tested, 4.3% active; further: on the % scale 0 is the no-effect control and ±100 the full control effect; nearly all actives have a fitted effect of over 55% in size
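Viability of NIH 3T3 cells after 48 or 72 hr compound treatment at 37 °C was assessed by CellTiter-Glo, with luminescence imaged following a 10 min room-temperature step.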
FLuc inh-1: blocks purified firefly luciferase enzyme activity; P08659; purified P. pyralis luciferase, luminescence, biochemical; Potency, µM (highest dose often 115 µM), most hits filed as inhibitors; 76,000 tested, 2.5% active; AID 1347043; further: on the % scale 0 is the no-effect control and ±100 the full control effect; nearly all actives have a fitted effect of over 65% in size
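FLuc 10nM, D-luciferin 10uM, ATP 10uM, Mg acetate 10mM, Tris acetate pH 7.5, Tween/BSA; cpd qHTS; enzyme added last; CCD luminescence.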
hNpr1 antagonist: human Npr1 receptor antagonism | HEK293 hNpr1 GloSensor cGMP, ANP-stimulated luminescence | Potency, µM (highest dose often 46.3 µM), for inactives: at the highest dose activity change, negative = inhibition, actives largely listed as inhibitors | AID 1347048 | 76,000 tested, 1.6% active; calls by dose curve; further: on the % scale 0 is the no-effect control and ±100 the full control effect; nearly all actives have a fitted effect of over 60% in size
Target sequence (P16066 whole entry, looked up): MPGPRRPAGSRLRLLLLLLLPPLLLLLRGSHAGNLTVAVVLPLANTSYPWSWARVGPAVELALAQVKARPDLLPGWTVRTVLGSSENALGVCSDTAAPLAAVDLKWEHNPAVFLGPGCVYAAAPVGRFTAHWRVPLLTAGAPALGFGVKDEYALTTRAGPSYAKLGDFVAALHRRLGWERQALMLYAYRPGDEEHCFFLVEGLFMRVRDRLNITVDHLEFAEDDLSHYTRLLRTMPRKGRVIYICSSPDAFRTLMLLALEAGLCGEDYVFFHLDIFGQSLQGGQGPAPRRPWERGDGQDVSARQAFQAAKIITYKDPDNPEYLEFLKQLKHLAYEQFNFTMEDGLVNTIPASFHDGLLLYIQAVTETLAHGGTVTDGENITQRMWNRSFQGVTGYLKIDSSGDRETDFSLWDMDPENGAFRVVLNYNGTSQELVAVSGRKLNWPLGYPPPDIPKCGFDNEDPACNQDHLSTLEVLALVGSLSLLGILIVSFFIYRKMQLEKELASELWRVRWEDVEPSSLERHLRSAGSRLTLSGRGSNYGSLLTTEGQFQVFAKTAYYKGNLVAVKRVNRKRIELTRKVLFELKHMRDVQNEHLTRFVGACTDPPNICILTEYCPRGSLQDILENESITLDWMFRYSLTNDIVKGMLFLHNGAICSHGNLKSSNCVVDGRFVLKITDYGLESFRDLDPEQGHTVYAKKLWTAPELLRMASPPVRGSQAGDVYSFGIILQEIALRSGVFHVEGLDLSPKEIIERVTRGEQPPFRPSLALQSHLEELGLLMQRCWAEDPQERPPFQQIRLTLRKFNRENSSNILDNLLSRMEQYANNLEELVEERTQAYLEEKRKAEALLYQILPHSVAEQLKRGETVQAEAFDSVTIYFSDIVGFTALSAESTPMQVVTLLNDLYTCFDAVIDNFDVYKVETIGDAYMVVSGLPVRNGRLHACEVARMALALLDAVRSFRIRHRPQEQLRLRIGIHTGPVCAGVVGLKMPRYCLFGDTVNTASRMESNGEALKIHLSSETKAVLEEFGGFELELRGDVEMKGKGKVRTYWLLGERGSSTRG
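HEK293 cells stably expressing human Npr1 and cGMP GloSensor pGS-40F, loaded 2 h with 2% GloSensor reagent, given compound 30 min at room temperature. Luminescence read before and 20 min after 0.1 nM hNppA.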
FLuc SDR -ATP: binders stabilizing firefly luciferase, without ATP. shares compounds with FLuc inh-1. Purified FLuc-C-HiBiT, Nano-Glo HiBiT luminescence, no ATP. Potency, µM (titrated, usually from 32.7 µM), for the others: at the top dose activation (signal gain), usual class: activators. 1,300 tested, 7.8% active; further: nearly all actives have a fitted effect of over 55% in size
FLuc SDR ATP: stabilizes firefly luciferase with ATP present; 1,300 tested, 8.7% active; purified FLuc-C-HiBiT + ATP, HiBiT complementation luminescence; Potency, µM (titrated, usually from 32.7 µM), inactives show top-dose activation (gain of signal), actives largely listed as activators; shares compounds with FLuc inh-1;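 further: signal reports ligand binding via conformational change of the enzyme rather than luciferase catalysis; % of control where 0% means no effect; nearly all actives have a fitted effect of over 55% in size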
FLuc inh-2: firefly luciferase enzyme inhibition; Potency, µM (doses to about 32.7 µM), inactives show top-dose activity change, negative = inhibition, usual class: inhibitors; purified FLuc-C-HiBiT enzyme, luciferin luminescence; 1,300 tested, 42% active; AID 1963320; shares compounds with FLuc inh-1; further: on the % scale 0 is the no-effect control and ±100 the full control effect; nearly all actives have a fitted effect of over 70% in size
The depositor's hits bear a star; i = inactive; u = inconclusive; x = no result given; [ ] = dose if it differs, or a comment. Unless noted, the call rests on the fitted dose curve; in most records, active means well fitted curve in the direction sought with a large enough effect; inconclusive means small, poorly fitted or top-dose-only effect, or another doubt; inactive means no such curve, though single readings can be large; an effect the other way counts as inactive or inconclusive. Potency means the concentration at half of the fitted maximal effect.

SMILES	HEK cytotox	NIH3T3 tox	FLuc inh-1	hNpr1 antagonist	FLuc SDR -ATP	FLuc SDR ATP	FLuc inh-2
Cc1ccc(NC(=O)c2ccc3c(c2)N(C)C2CCCN2C3=O)cc1F (stereo not given)	u	-15%	1.3µM*	u	15%	4.4µM*	8.8µM*
CCc1ccccc1NC(=O)c1nnn(-c2ccc(F)cc2)c1C	x	x	x	x	30%	19%	u
CCOc1ccc(-n2nc(CO)c(C(=O)NCc3ccccn3)n2)cc1	x	x	x	x	28%	17%	u
COc1ccc(C(=O)N2CCc3ccc(C(=O)Nc4ccc5c(c4)OCCO5)cc32)cc1	u	u	3.2µM*	u	30%	u	5.6µM*
O=C(c1ccccn1)N1CCN(Cc2ccccc2-c2cccnc2)CC1	-18%	-35%	x	x	x	x	x
COc1cccc(CN2CCNc3cc(Nc4cccnc4)ncc3C2)c1	u	u	11µM*	0%[70.6 µM]	32%[49.3 µM]	15%[49.3 µM]	u
C[C@H](C(=O)N(C)CCC#N)C1CC[C@@]2(C)Cc3sc(NC(=O)c4cccn4C)nc3[C@@H](C)[C@@H]2[C@H]1O (stereo not given in full)	u	u	5µM*	u	30%	u	7µM*
O=C(COc1ccccc1[N+](=O)[O-])Nc1cccc(-c2nc3ccccc3s2)c1	x	x	x	x	12%	10%	-14%
COc1ccc(-c2cc3c(cn2)CN(Cc2cccnc2)CCN3)cc1OC	u	-27%[138 µM]	5.6µM*	2%[70.6 µM]	u	17%[49.3 µM]	14µM*
Cc1c(C(=O)Nc2cccc(-c3nc4ccccc4s3)c2)oc2ccc(F)cc12	x	x	x	x	12%	8%	-14%
CN(C(=O)OC(C)(C)C)c1ccc(-c2nc3ccccc3s2)cc1	x	x	x	x	1.4µM*	0.35µM*	0.099µM*
Cc1cc(-c2cc3c(cn2)CN(Cc2nccn2C)CCN3)ccn1	x	x	x	x	18%[49.3 µM]	13%[49.3 µM]	u
Cc1ccc(C(=O)Nc2cccc(C(=O)O)c2)cc1	x	x	x	x	12µM*	0.05µM*	0.056µM*
COc1ccccc1CN1CCC2(CC1)COCCN2C(=O)OCc1ccccc1	u	u	i	-15%[70.6 µM]	x	x	x
CN(Cc1ccco1)C(=O)c1cccc2c1CCN2C(=O)Nc1ccccc1	u	u	1.3µM*	10µM*	u	0.28µM*	0.2µM*
O=C1c2cnc(-c3ccccc3)nc2OCCN1Cc1ccccc1	u	u	11µM*	-11%[70.6 µM]	15%[49.3 µM]	10%[49.3 µM]	-20%[49.3 µM]
O=C(Nc1ccccc1-c1nc2ccccc2s1)c1ccc(F)cc1	x	x	x	x	8%	7%	-7%
CNC(=O)C1CCN(Cc2ccccc2-c2cccnc2)CC1	i	3%[138 µM]	x	x	x	x	x
COc1ccccc1Nc1ccnc(N2CCC[C@H]2C(=O)NC(C)C)n1	i	4%	x	x	x	x	x
COc1ccc(C(C)NC(=O)c2cc3c(n2C)CCN(Cc2ccccc2)C3)cc1OC (stereo not given)	u	-26%	i	4%	x	x	x
COc1cccc(-c2nc3cc(NC(=O)c4ccc(C)c([N+](=O)[O-])c4)ccc3s2)c1	x	x	x	x	9%	9%	-15%
O=C(c1ccncc1)N1CCN(Cc2ccccc2-c2cccnc2)CC1	-18%	-40%	x	x	x	x	x
